{"source": "PubChem BioAssay (NCATS)", "note": "Results filed as inconclusive are left out. Entries that show only a call come without a potency. Calls of active or inactive are those of the source. The call rests on the fitted dose curve; in most records, active means well fitted inhibition curve with a large enough effect; inconclusive means small, poorly fitted or top-dose-only effect; inactive means flat fitted curve, though single readings scatter.", "data": [{"target": "Calcium and integrin-binding protein 1 (Homo sapiens) (UniProt Q99828)", "sequence (Q99828 whole entry, looked up)": "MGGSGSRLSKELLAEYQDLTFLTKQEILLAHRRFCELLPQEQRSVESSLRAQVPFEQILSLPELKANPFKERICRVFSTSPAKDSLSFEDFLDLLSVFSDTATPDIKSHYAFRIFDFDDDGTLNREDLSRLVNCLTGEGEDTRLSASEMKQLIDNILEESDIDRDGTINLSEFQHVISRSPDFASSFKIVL", "test": "Primary qHTS for Identification of Calcium Integrin Binding Protein 1 (CIB1) Competitor (AID 1508620);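 further: GST tagged CIB1 binding a fluorescein labelled alphaIIb integrin peptide tracer; top concentration of the series differs between compounds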", "conditions": "CIB1-GST / FITC-alphaIIb peptide fluorescence polarization; series mostly up to 114 µM", "how_it_was_run": "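Fluorescence polarization competition: CIB1-GST (1 uM final) preincubated with compound 15 min at room temperature, then FITC-labeled alphaIIb peptide (100 nM final) added for another 15 min. Polarization read at Ex 480/Em 540.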", "values": [{"smiles": "CC(C)[N+]1(C)C2CCC1CC(OC(=O)C(CO)c1ccccc1)C2", "note": "(centres undefined)", "Potency": "inactive"}, {"smiles": "C/C=C/c1ccc2c(c1)[C@@H](C)[C@H](c1ccc(O)cc1)O2", "Potency": "inactive"}, {"smiles": "CO[C@H]1C[C@@H]2CC[C@@H](C)[C@@](O)(O2)C(=O)C(=O)N2CCCC[C@H]2C(=O)O[C@H]([C@H](C)C[C@H]2CC[C@@H](OP(C)(C)=O)[C@H](OC)C2)CC(=O)[C@H](C)/C=C(\\C)[C@@H](O)[C@@H](OC)C(=O)[C@H](C)C[C@H](C)/C=C/C=C/C=C/1C", "Potency": "inactive"}, {"smiles": "COC(=O)C1=CO[C@@H](O)C2C(CO)=CCC12", "note": "(some centres undefined)", "Potency": "inactive"}, {"smiles": "C[C@@H]1O[C@@H](O[C@@H]2[C@@H](O[C@@H]3O[C@@H](C)[C@H](O[C@@H]4OC[C@H](O)[C@H](O[C@@H]5OC[C@@H](O)[C@H](O)[C@H]5O)[C@H]4O)[C@@H](O[C@@H]4OC[C@](O)(CO)[C@H]4O)[C@H]3O)[C@H](OC(=O)[C@]34CCC(C)(C)C[C@H]3C3=CCC5[C@@]6(C)C[C@H](O)[C@H](O[C@@H]7O[C@H](CO[C@@H]8OC[C@H](O)[C@H](O)[C@H]8O)[C@@H](O)[C@H](O)[C@H]7O)C(C)(C)C6CC[C@@]5(C)[C@]3(C)C[C@H]4O)OC[C@H]2O)[C@H](O)[C@H](O)[C@H]1O", "note": "(some centres undefined)", "activity change, negative = inhibition": "-4.21% [at 12.4 µM] (inactive)"}, {"smiles": "C[C@@H]1O[C@@H](O[C@H]2[C@H](O)[C@@H](O)[C@H](O[C@H]3[C@H](O[C@H]4CC[C@@]5(C)C(=CC[C@@H]6C5CC[C@]5(C)[C@@H]7[C@H](C[C@@H]65)O[C@]5(CC[C@@](C)(CO[C@@H]6O[C@H](CO)[C@@H](O)[C@H](O)[C@H]6O)O5)[C@H]7C)C4)O[C@H](CO)[C@@H](O)[C@@H]3O)O[C@@H]2CO)[C@H](O)[C@H](O)[C@H]1O", "note": "(some centres undefined)", "Potency": "inactive"}, {"smiles": "C/C1=C\\CCC2=C[C@@H](OC2=O)c2c(C)coc2C1", "Potency": "inactive"}, {"smiles": "CC(=O)O[C@H]1C[C@@]2(C)[C@@H](CC[C@H]3[C@@]4(C)C=CC(=O)[C@@H](C)[C@@H]4[C@H](O)C(=O)[C@@]32C)/C1=C(/CCC=C(C)C)C(=O)O", "Potency": "inactive"}, {"smiles": "CC1=CCC2C(C)(C)CCC[C@]2(C)[C@@]12CC[C@](C)(CC(=O)O)O2", "note": "(some centres undefined)", "Potency": "inactive"}, {"smiles": "COc1ccc([C@@]2(O)c3c(ccc4c3OC(C)(CCC=C(C)C)C=C4)NC(=O)[C@@H]2OC)cc1", "note": "(some centres undefined)", "Potency": "inactive"}, {"smiles": "CC(=O)c1cc(C(=O)N[C@@H](C)Cn2ccc(-c3ccc(C#N)c(Cl)c3)n2)[nH]n1", "Potency": "inactive"}, {"smiles": "C=C1C(=O)OC2CC3(C)C(CC12)C(C)=CC(O)C3OC(C)=O", "note": "(centres undefined)", "Potency": "inactive"}, {"smiles": "C=C1CCC2C(C)(C)CCC[C@]2(C)[C@H]1C/C=C(\\CO)C(=O)C(=O)O", "note": "(some centres undefined)", "Potency": "inactive"}, {"smiles": "CC(=O)O[C@@H]1c2c3c(cc(O)c2C(=O)O[C@@H]1C)O[C@@]1(C)[C@@H](O)C[C@H]2C(C)(C)C(=O)C=C[C@]2(C)[C@@H]1C3", "Potency": "inactive"}, {"smiles": "COC(=O)N[C@H](C(=O)N1[C@@H]2CC[C@@H](C2)[C@H]1c1nc2ccc(-c3ccc4c(c3)C(F)(F)c3cc(-c5cnc([C@@H]6CCC7(CC7)N6C(=O)[C@@H](NC(=O)OC)C(C)C)[nH]5)ccc3-4)cc2[nH]1)C(C)C", "Potency": "inactive"}, {"smiles": "CC#CC(=O)N1CCC[C@H]1c1nc(-c2ccc(C(=O)Nc3ccccn3)cc2)c2c(N)nccn12", "Potency": "inactive"}, {"smiles": "C=C1CCC2C(C)(C)C(O)CCC2(C)C1CCC(C)CCO", "note": "(centres undefined)", "Potency": "inactive"}, {"smiles": "CC12CCC(OC3OC(CO)C(O)C(OC4OC(CO)C(O)C(O)C4O)C3O)CC1=CCC1C2CCC2(C)/C(=C3/COC(=O)C3)CCC12O", "note": "(centres undefined)", "Potency": "inactive"}, {"smiles": "Cc1ccc(-c2ccc3c(ccc4sc5c(c43)NC[C@@H](C)NC5=O)n2)cn1", "Potency": "inactive"}, {"smiles": "N#C[C@@H]1CCCN1C(=O)CNC12CC3CC(CC(O)(C3)C1)C2", "Potency": "inactive"}, {"smiles": "CO[C@H]1C[C@@H]2CC[C@@H](C)[C@@](O)(O2)C(=O)C(=O)N2CCCC[C@H]2C(=O)O[C@H]([C@H](C)C[C@@H]2CC[C@H](n3cnnn3)[C@H](OC)C2)CC(=O)[C@H](C)/C=C(\\C)[C@@H](O)[C@@H](OC)C(=O)[C@H](C)C[C@H](C)/C=C/C=C/C=C/1C", "Potency": "inactive"}, {"smiles": "C/C1=C\\C[C@]2(C)C(=O)C(O)=C([C@H](C)CO)[C@H]2C/C=C(\\C)[C@@H](O)CC/C(C)=C/CC1", "Potency": "inactive"}, {"smiles": "N[C@H]1Cc2ccccc2N(O)C1=O", "Potency": "inactive"}, {"smiles": "Cn1nnc(-c2ccc(-c3ccc(N4C[C@H](COP(=O)(O)O)OC4=O)cc3F)cn2)n1", "Potency": "inactive"}, {"smiles": "CCC[C@@H]1O[C@@H]2C[C@H]3[C@@H]4CCC5=CC(=O)C=C[C@]5(C)[C@H]4[C@@H](O)C[C@]3(C)[C@]2(C(=O)CO)O1", "Potency": "inactive"}, {"smiles": "O=C1CSc2ccccc2N1Cc1cccc(C(F)(F)F)c1", "Potency": "inactive"}, {"smiles": "CCC(C)C(=O)OC1CC(C)C=C2C=CC(C)C(CCC(O)CC(O)CC(=O)O)C21", "note": "(centres undefined)", "Potency": "inactive"}, {"smiles": "C=C1C(=O)OC2C1C(O)CC1(C)C(O)CCC(C=O)C21", "note": "(centres undefined)", "Potency": "inactive"}, {"smiles": "OC[C@@]1(O)CO[C@@H](OC[C@H]2O[C@@H](Oc3c[nH]c4ccccc34)[C@H](O)[C@@H](O)[C@@H]2O)[C@@H]1O", "Potency": "inactive"}, {"smiles": "C[C@@H]1O[C@@H](O[C@H]2[C@H](OC(=O)[C@]34CCC(C)(C)C[C@H]3C3=CCC5[C@@]6(C)C[C@H](O)[C@H](O[C@@H]7O[C@H](CO)[C@@H](O)[C@H](O)[C@H]7O)[C@@](C)(CO)C6[C@H](O)C[C@@]5(C)[C@]3(C)C[C@H]4O)OC[C@H](O)[C@@H]2O)[C@H](O)[C@H](O)[C@H]1O[C@@H]1OC[C@@H](O)[C@H](O[C@H]2OC[C@](O)(CO)[C@H]2O)[C@H]1O", "note": "(some centres undefined)", "activity change, negative = inhibition": "3.47% [at 12.4 µM] (inactive)"}, {"smiles": "Cc1ccc(F)cc1C(=O)Nc1ccc(C(=O)N2Cc3cccn3Cc3ccccc32)c(Cl)c1", "Potency": "inactive"}, {"smiles": "C=C(C)[C@@H]1CC[C@]2(C)CC[C@]3(C)[C@H](CC[C@@H]4[C@@]5(C)CC[C@@H](O)C(C)(C)[C@@H]5CC[C@]43C)[C@@H]12", "Potency": "inactive"}, {"smiles": "CC(=O)OC1C(O)CC2(C)C(CCC(C)C23Cc2c(O)cc(CO)c(C=O)c2O3)C1(C)C", "note": "(centres undefined)", "Potency": "inactive"}, {"smiles": "NC(=O)c1csc(C2OC(CO)C(O)C2O)n1", "note": "(centres undefined)", "Potency": "inactive"}, {"smiles": "CC1=CC(=O)C2C(C)(C)CCC[C@]2(C)[C@H]1CO", "note": "(some centres undefined)", "Potency": "inactive"}, {"smiles": "CCc1ccc(Cc2ccc3c(c2)[C@]2(OC3)O[C@H](CO)[C@@H](O)[C@H](O)[C@H]2O)cc1", "Potency": "inactive"}, {"smiles": "C=C1CC[C@H]2[C@@](C)(CCC(O)[C@@]2(C)CO)[C@@H]1CCC1=CCOC1=O", "note": "(some centres undefined)", "Potency": "inactive"}, {"smiles": "C=C1CCC2C(C(C)(C)O)CCC2(C)CC(O)C(=C)CCC1O", "note": "(centres undefined)", "Potency": "inactive"}, {"smiles": "C/C=C/C=C/C=C/C(=O)OC1C=C(C=O)C(O)(C(=O)O)C2(C)CCCC(C)(C)C12", "note": "(centres undefined)", "Potency": "inactive"}]}]}
